This passage reports Potency results from PubChem BioAssay (Tox21).

Molecules are shown by their SMILES. Records with an inconclusive call do not appear. A call without a number means that no potency is given here. The source made the active and inactive calls. The call rests on the fitted dose curve.

The assay in a line: p53 small molecule agonists, cell-based qHTS assay with rat liver microsomes (AID 1963578). In a few lines:
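Cells carrying a p53 response element–beta-lactamase reporter were plated and rested 5 h, then dosed with compound in DMSO plus rat liver microsomes and NADPH, each at 0.5 mg/mL final. After 16 h at 37 C, LiveBLAzer substrate was added for 2 h.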
Background: qHTS replaces the single test concentration by a dilution series.

As for `CC(Br)C(=O)O` (stereo unspecified), the Potency result was “inactive”.

Take `[P]#[In]`: the Potency entry is “inactive”. Then `O=P(O)(O)CCCl`, with “inactive”; and `CCCBr`, with “inactive”. As for `CN(C)C(=O)C(c1ccccc1)c1ccccc1`, the Potency entry was “inactive”. Regarding `CN1CCC(N(Cc2ccccc2)c2ccccc2)CC1`, the Potency result is “inactive”. Then `C(CCOCC1CO1)COCC1CO1` (stereo unspecified), with “inactive”. Then `Nc1ncc([N+](=O)[O-])s1`, with “inactive”; and `O=C(O)C(F)(F)C(F)(F)C(F)(F)C(F)(F)C(F)(F)C(F)(F)F`, with “inactive”. As for `O=NN1CCCC1`, the Potency result was “inactive”. The result for `C[C@]12CC[C@H]3[C@@H](CC[C@@]45O[C@@H]4C(O)=C(C#N)C[C@]35C)[C@@H]1CC[C@@H]2O` reads “inactive”; that for `ClC(Cl)(Cl)Br`, “inactive”; that for `N#Cc1ccccc1Cl`, “inactive”. Then `O=c1c2ccccc2c(=O)c2c1cc(Cl)c1[nH]c3c([nH]c12)c(Cl)cc1c(=O)c2ccccc2c(=O)c13`, with “inactive”; and `COP(=O)(NC(C)=O)SC` (stereo unspecified), with “inactive”; and `COC(=O)c1sccc1S(=O)(=O)NC(=O)Nc1nc(C)nc(OC)n1`, with “inactive”. Regarding `CC(C)CON=O`, the Potency result is “inactive”.

With `CCCC(=O)Cl`, the Potency entry is “inactive”. Turning to `Clc1ccc(Cl)cc1`, the Potency entry is “inactive”. The result for `CC(C)N1C(=O)c2ccccc2NS1(=O)=O` reads “inactive”; that for `CNC(C)(C)Cc1ccccc1`, “inactive”; that for `FC(F)(F)c1ccc(Cl)cc1`, “inactive”. Then `ClCCOCOCCCl`, with “inactive”. Then `C=C1CC[C@@]2(O)[C@H]3Cc4ccc(O)c5c4[C@@]2(CCN3CC2CC2)[C@H]1O5`, with “inactive”; and `Oc1cc(Cl)ccc1Oc1ccc(Cl)cc1Cl`, with “inactive”; and `CCOP(=S)(OCC)Oc1ccc2c(C)c(Cl)c(=O)oc2c1`, with “inactive”. With `CCOP(=S)(OCC)Oc1cnc2ccccc2n1`, the Potency entry is “inactive”.

For `Cl/C=C/Cl`, the Potency entry is “inactive”. Then `CC(=O)C1CCOC1=O` (stereo unspecified), with “inactive”. With `c1ccoc1`, the Potency entry is “inactive”. Then `Clc1cccc(C(Cl)(Cl)Cl)n1`, with “inactive”.
